Among the test systems are NCI-H23 lung; NCI-H226 lung; NCI-H322M lung; HOP-62 NSCLC; HOP-92 NSCLC; NCI-H522 lung; A549/ATCC NSCLC; 786-0 renal; COLO 205 colon; DU-145 prostate; K-562 leukemia; MALME-3M melanoma; MDA-MB-231 breast; RXF 393 renal; SF-268 CNS; SF-295 CNS; SF-539 CNS; UACC-257 melanoma; M14 melanoma; NCI-H460 lung.
What all share (assay): NCI-60 one-dose screen, 48 h (100 = growth as untreated, 0 = no growth, -100 = all killed)
Holding throughout (conditions): 10 µM unless noted

Compounds without any hit were thinned out: in the full panel of roughly 83,000, 20% have a hit.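 Assay: single dose, 48 h. Readout: percent growth (0 = no net growth; negative = cell death). Active: <10.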 Unmarked numbers belong to inactive results. The source made the active and inactive calls.

Turning to `O=c1[nH]c(=S)[nH]c2nc[nH]c12`, the growth in the experiment on NCI-H23 lung was 88.6%; in the experiment on NCI-H226 lung it was 99.8%; with NCI-H322M lung it was 118%; with HOP-62 NSCLC, 86.9%; in the experiment with HOP-92 NSCLC it was 108%; with NCI-H522 lung, 100%. Besides, the growth with A549/ATCC NSCLC is 99.1%; in the experiment on 786-0 renal, 91.6%; in the experiment with COLO 205 colon, 123%; in the experiment on DU-145 prostate, 107%; with K-562 leukemia it was 89.2%; in the experiment with MALME-3M melanoma, 112%. Further, the growth was 109% in the experiment with MDA-MB-231 breast; 79.5% in the experiment on RXF 393 renal; 97.9% in the experiment on SF-268 CNS; 106% with SF-295 CNS; 105% in the experiment on SF-539 CNS; 96.6% in the experiment on UACC-257 melanoma. Also, in the experiment with M14 melanoma, the growth is 90.7%.

For `CC(C)=CCC/C(C)=C/CC/C(C)=C/CC/C(C)=C/CSC[C@H](NC(=O)CCCCCN1CCN(C)CC1)C(=O)NC1CCCCC1`, the growth was 73% in the experiment on NCI-H23 lung; 95.8% with NCI-H226 lung; 89.8% with NCI-H322M lung; 85.6% in the experiment with HOP-62 NSCLC; 76.4% with HOP-92 NSCLC; 85% with NCI-H522 lung. Moreover, the growth is 71.7% in the experiment with A549/ATCC NSCLC; 83.7% in the experiment with 786-0 renal; 8.86% (active) in the experiment on COLO 205 colon; 64.3% in the experiment with DU-145 prostate; -27.2% (active) in the experiment on K-562 leukemia; 71.2% in the experiment with MALME-3M melanoma. Also, the growth in the experiment on MDA-MB-231 breast is -81.3% (active); with RXF 393 renal, 75.1%; in the experiment on SF-268 CNS, 84.8%; in the experiment with SF-539 CNS, 85.7%; in the experiment with UACC-257 melanoma, 105%; in the experiment with M14 melanoma, 35.1%.

Turning to `Cc1cc(C=O)c(C)c2c1[nH]c1ccccc12`, the growth with NCI-H23 lung is 98.5%; in the experiment with NCI-H226 lung, -21.9% (active); in the experiment on NCI-H322M lung, 97.7%; in the experiment on HOP-62 NSCLC, 103%; in the experiment with NCI-H460 lung, 76.1%; with HOP-92 NSCLC it was 88.7%. Besides, the growth with NCI-H522 lung was 88.5%; in the experiment with A549/ATCC NSCLC, 99.2%; in the experiment with 786-0 renal, 100%; with COLO 205 colon, 110%; with DU-145 prostate, 107%; in the experiment on K-562 leukemia it was 97.8%. For the same molecule, the growth in the experiment on MDA-MB-231 breast is 90.5%; in the experiment with RXF 393 renal, 117%; with SF-268 CNS, 96.8%; in the experiment with SF-539 CNS, 95.9%; with UACC-257 melanoma it was 78.6%; in the experiment on M14 melanoma, 105%.

Regarding `C/C(=N\Nc1cc(C)c2cc(C)ccc2n1)c1ccccn1`, the growth is 10.2% with NCI-H23 lung; -5.19% (active) in the experiment with NCI-H226 lung; -9.38% (active) in the experiment on NCI-H322M lung; 10.1% in the experiment with HOP-62 NSCLC; -68.7% (active) in the experiment on NCI-H460 lung; -11% (active) in the experiment on HOP-92 NSCLC. The growth in the experiment with NCI-H522 lung is -93.5% (active); with A549/ATCC NSCLC it was 1.9% (active); in the experiment with 786-0 renal it was -73.3% (active); with COLO 205 colon, -99.9% (active); in the experiment with DU-145 prostate it was 21%; with K-562 leukemia it was -40.8% (active). Moreover, the growth in the experiment with MDA-MB-231 breast is -89.1% (active); in the experiment on RXF 393 renal, -88.2% (active); in the experiment with SF-268 CNS it was -4.43% (active); in the experiment with SF-539 CNS, -92.4% (active); in the experiment with UACC-257 melanoma, -73.5% (active); in the experiment with M14 melanoma, -82.9% (active).

As to `O=C1c2cc3c(cc2-c2c1c1ccc(Cl)cc1c(=O)n2C[C@H](O)[C@@H](O)[C@H](O)CO)OCO3`, the growth in the experiment on NCI-H23 lung is -18% (active); with NCI-H226 lung, -49.6% (active); in the experiment with NCI-H322M lung, 12.6%; in the experiment with HOP-62 NSCLC it was -43.1% (active); in the experiment with HOP-92 NSCLC, 12.4%; in the experiment with NCI-H522 lung it was -59.5% (active). For the same molecule, the growth in the experiment with A549/ATCC NSCLC is -75.8% (active); in the experiment with 786-0 renal, 4.87% (active); in the experiment on COLO 205 colon, -16.6% (active); with DU-145 prostate, 3.84% (active); in the experiment with K-562 leukemia, 12%; in the experiment on MALME-3M melanoma, -28.2% (active). The growth is 6.7% (active) in the experiment on MDA-MB-231 breast; -47% (active) in the experiment on RXF 393 renal; 7% (active) in the experiment with SF-268 CNS; -5.74% (active) in the experiment with SF-295 CNS; -39.8% (active) with SF-539 CNS; -49.4% (active) with UACC-257 melanoma. The growth in the experiment on M14 melanoma is 4.34% (active).

`O=C(N/N=C/c1ccccc1SSc1ccccc1/C=N/NC(=O)c1ccccc1)c1ccccc1`: the growth with NCI-H23 lung was 33.5%; in the experiment with NCI-H226 lung, 44.8%; in the experiment on NCI-H322M lung it was 46.5%; with HOP-62 NSCLC it was 20.2%; in the experiment with HOP-92 NSCLC it was 59.6%; in the experiment with NCI-H522 lung it was 54%. Also, the growth is 49.6% in the experiment on A549/ATCC NSCLC; 23.6% in the experiment with 786-0 renal; 6.05% (active) in the experiment on COLO 205 colon; 35.3% with DU-145 prostate; 18.3% with K-562 leukemia; 48.9% with MALME-3M melanoma. Further, the growth with MDA-MB-231 breast was 44.7%; in the experiment on RXF 393 renal, 34.2%; in the experiment with SF-268 CNS it was 32%; with SF-295 CNS, 38.2%; with SF-539 CNS, 26.9%; with UACC-257 melanoma it was 45.1%. Moreover, the growth with M14 melanoma is 12.9%.

Turning to `COc1ccc(-c2cc(/C=C/C(=O)c3ccc(OC)c(OC)c3)[nH]n2)cc1`, the growth in the experiment with NCI-H23 lung is 32.7%; with NCI-H226 lung, 50.9%; with NCI-H322M lung, 26.1%; with HOP-62 NSCLC it was 8.64% (active); in the experiment on HOP-92 NSCLC it was 66.6%; with NCI-H522 lung, 1.47% (active). Besides, the growth in the experiment with A549/ATCC NSCLC was 29.2%; with 786-0 renal, 13%; in the experiment with COLO 205 colon, 24.5%; in the experiment on DU-145 prostate it was 0.792% (active); in the experiment on K-562 leukemia, -29.8% (active); with MALME-3M melanoma, 63.1%. Further, the growth with MDA-MB-231 breast was 28.8%; with RXF 393 renal, 8.62% (active); in the experiment on SF-268 CNS, 7.76% (active); in the experiment on SF-539 CNS, -50.7% (active); with UACC-257 melanoma, 73.9%; in the experiment with M14 melanoma, 41.8%.

With `Cn1cc(-c2csc(-c3cn(CCN)c4ccccc34)n2)c2cccnc21`, the growth with NCI-H23 lung was 59.3%; in the experiment on NCI-H226 lung, 66.4%; in the experiment on NCI-H322M lung it was 70.9%; in the experiment with HOP-62 NSCLC, 40.1%; in the experiment on HOP-92 NSCLC, 37.6%; in the experiment on NCI-H522 lung, 65.8%. In addition, the growth with A549/ATCC NSCLC was 40%; in the experiment on 786-0 renal, 46.7%; in the experiment on COLO 205 colon it was 20.7%; in the experiment with DU-145 prostate, 75.6%; with K-562 leukemia, -44.3% (active); in the experiment on MALME-3M melanoma it was 68.2%. The growth is 45.7% in the experiment with MDA-MB-231 breast; 70.9% in the experiment with RXF 393 renal; 64.4% in the experiment with SF-268 CNS; 58.6% in the experiment with SF-295 CNS; 47.9% with SF-539 CNS; 78.1% with UACC-257 melanoma. Also, in the experiment with M14 melanoma, the growth is 43.4%.

In the case of `C/C(=N\Nc1ccc2ccccc2n1)c1ccccn1`, the growth is 23.3% in the experiment with NCI-H23 lung; 0.47% (active) in the experiment on NCI-H226 lung; -12% (active) in the experiment on NCI-H322M lung; 5.02% (active) in the experiment on HOP-62 NSCLC; 0.889% (active) in the experiment with NCI-H460 lung; -10.9% (active) with HOP-92 NSCLC. Besides, the growth with NCI-H522 lung was -16.4% (active); with A549/ATCC NSCLC it was 4.55% (active); in the experiment on 786-0 renal, 6.89% (active); with COLO 205 colon, 0.767% (active); in the experiment on DU-145 prostate, 13.1%; in the experiment on K-562 leukemia it was 2.37% (active). Besides, the growth in the experiment with MDA-MB-231 breast is -5.17% (active); in the experiment on RXF 393 renal it was 9.99% (active); with SF-268 CNS, -3.84% (active); in the experiment on SF-539 CNS, -44.2% (active); in the experiment on UACC-257 melanoma, -22.6% (active); in the experiment with M14 melanoma it was -24.6% (active).
